Inconclusive results are not listed. Active and inactive are the calls of the source. The call rests on the fitted dose curve; in most records, active means well fitted curve in the direction sought with a large enough effect; inconclusive means small, poorly fitted or top-dose-only effect, or another doubt; inactive means no such curve, though single readings can be large; an effect the other way counts as inactive or inconclusive.
Legend:
[1] = system: Zika virus NS2B-NS3 protease (linked construct); experiment: Primary screen NINDS Rhodamine qHTS for Zika virus inhibitors (AID 1347160); further: nearly all actives have a fitted effect of over 55% in size
Method in brief: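 Aprotinin served as in-plate control. Conditions: 25 nM linked NS2B-NS3, pH 8.0 Tris buffer, titrated compounds, 15 min preincubation and 15 min reaction with 1.5 microM Rhod110 substrate at room temperature.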

[2] = Primary qHTS for inhibitors of nuclear receptor binding SET domain protein 2 (NSD2) in an isogenic RCH-ACV NSD2 p.E1099K mutant (9B) (AID 1645876); further: nearly all actives have a fitted effect of over 70% in size
[3] = molecular target: Glutathione peroxidase 1 (Homo sapiens) (UniProt P07203); experiment: Primary qHTS Assay for Inhibitors of Recombinant Selenoprotein Glutathione Peroxidase 1 (GPX1) (AID 1845191); further: nearly all actives have a fitted effect of over 65% in size; further: potency means the concentration at half of the fitted maximal effect
Method in brief: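 NADPH consumption tracked by fluorescence at 340/450 nm between t=0 and t=15 min, room temperature. Final mix: 10 nM GPX1, 100 nM glutathione reductase, 1 mM GSH, 0.5 mM NADPH, 0.5 mM cumene hydroperoxide, 0.01% BSA; 30 min compound–enzyme preincubation.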

[4] = molecular target: Phospholipid hydroperoxide glutathione peroxidase GPX4 (Homo sapiens) (UniProt P36969); experiment: Primary qHTS Assay for Inhibitors of Recombinant Selenoprotein Glutathione Peroxidase 4 (GPX4) (AID 1845192); further: nearly all actives have a fitted effect of over 65% in size
Method in brief: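 NADPH consumption followed by fluorescence at 340/450 nm, t=0 and after 15 min at room temperature. Reaction started with cumene hydroperoxide (0.5 mM final) after 30 min compound–GPX4 preincubation; final 200 nM GPX4, 100 nM GR, 1 mM GSH, 0.5 mM NADPH.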

[5] = molecular target: Luciferin 4-monooxygenase (Photinus pyralis) (UniProt P08659); experiment: Primary firefly luciferase (FLuc) qHTS assay for identification of artifact compounds. (AID 1845220); conditions: outcome: dose series up to 54.1 µM unless noted; further: nearly all actives have a fitted effect of over 60% in size
Method in brief: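 FLuc 10 nM; luciferin 10 uM; ATP 10 uM; Tris-acetate pH 7.6, Mg-acetate 10 mM; 15 min RT preincubation; 5 min reaction; luminescence.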

[6] = system: Nanoluciferase (engineered Oplophorus gracilirostris luciferase); experiment: Primary Nanoluciferase (NLuc) qHTS assay for identification of artifact compounds. (AID 1845222);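 further: NLuc secreted into diluted conditioned medium of S16 cells; 0% = DMSO and -100% = no enzyme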
Method in brief: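 NLuc from S16 cell medium (1:55) plus test compounds, 15 min, room temperature. Luminescence after Nano-Glo (1:100) addition, 5 min.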

CRL-7250 = normal cell line; experiment: Cytotoxic Profiling of Annotated Libraries Using Quantitative High-Throughput Screening (AID 1296008); conditions: Five cell lines viability, CellTiter-Glo ATP luminescence, 48-72 h; max response: active compounds read low; further: nearly all actives have a fitted effect of over 60% in size; on max response: on the % scale 0 is the no-effect control and ±100 the full control effect
Method in brief: (§1)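 Cytotoxicity was measured as CellTiter-Glo ATP luminescence, read after 10 min at room temperature. Compound treatment of the cells lasted 48 or 72 hr at 37 degrees Celsius in a qHTS format.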

HEK293 = experiment: as above; conditions: Five cell lines viability, CellTiter-Glo ATP luminescence, 48-72 h; max response: active compounds read low
Method in brief: as §1

HaCat = experiment: as above; conditions: Five cell lines viability, CellTiter-Glo ATP luminescence, 48-72 h; max response: active compounds read low
Method in brief: as §1

KB-3-1 = experiment: as above; conditions: Five cell lines viability, CellTiter-Glo ATP luminescence, 48-72 h; max response: active compounds read low
Method in brief: as §1

C33A = experiment: Primary qHTS to identify gynecologic anti-cancer compounds using libraries of approved drugs and bioactive compounds (AID 1345084); conditions: Gynecologic cancer cell panel viability, ATPlite luminescence, 48 h; series mostly up to 57.5 µM; further: on the % scale 0 is the no-effect control and ±100 the full control effect; nearly all actives have a fitted effect of over 55% in size
Method in brief: (§2)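 48 h compound exposure at 37 C, 5% CO2; five-point qHTS. ATPlite luminescence readout of cell ATP.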

CASKI = experiment: as above; conditions: Gynecologic cancer cell panel viability, ATPlite luminescence, 48 h; series mostly up to 57.5 µM
Method in brief: as §2

Es-2 = experiment: as above; conditions: Gynecologic cancer cell panel viability, ATPlite luminescence, 48 h; series mostly up to 57.5 µM
Method in brief: as §2

Hek293T = experiment: as above; conditions: Gynecologic cancer cell panel viability, ATPlite luminescence, 48 h, control line for the selectivity index; series mostly up to 57.5 µM
Method in brief: as §2

OV90 = experiment: as above; conditions: Gynecologic cancer cell panel viability, ATPlite luminescence, 48 h; series mostly up to 57.5 µM
Method in brief: as §2

PA-1 = experiment: as above; conditions: Gynecologic cancer cell panel viability, ATPlite luminescence, 48 h; series mostly up to 57.5 µM
Method in brief: as §2

Tov-21-G = experiment: as above; conditions: Gynecologic cancer cell panel viability, ATPlite luminescence, 48 h; series mostly up to 57.5 µM
Method in brief: as §2

Tov112D = experiment: as above; conditions: Gynecologic cancer cell panel viability, ATPlite luminescence, 48 h; series mostly up to 57.5 µM
Method in brief: as §2

[7] = molecular target: Calcium and integrin-binding protein 1 (Homo sapiens) (UniProt Q99828); experiment: Primary qHTS for Identification of Calcium Integrin Binding Protein 1 (CIB1) Competitor (AID 1508620);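 further: GST tagged CIB1 binding a fluorescein labelled alphaIIb integrin peptide tracer; top concentration of the series differs between compounds; on the % scale 0 is the no-effect control and ±100 the full control effect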
Method in brief: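 CIB1-GST (1 uM final) and compound incubated 15 min at room temperature before adding FITC-alphaIIb peptide tracer (100 nM final). Competition for binding read by fluorescence polarization (ex 480, em 540) after another 15 min at room temperature.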

[8] = Primary fluorescence-based thiol-reactive (MSTI) qHTS assay for identification of artifact compounds. (AID 1845221); further: nearly all actives have a fitted effect of over 65% in size; further: potency means the concentration at half of the fitted maximal effect
Method in brief: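 First, 4 uM MSTI in 2% DMSO/PBS pH 7.4 was dispensed; next, compounds were added; then plates sat 1 h at room temperature without light. Finally, emission at 598 nm was recorded.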

Sequence of Calcium and integrin-binding protein 1 (Homo sapiens) (Q99828 whole entry, looked up): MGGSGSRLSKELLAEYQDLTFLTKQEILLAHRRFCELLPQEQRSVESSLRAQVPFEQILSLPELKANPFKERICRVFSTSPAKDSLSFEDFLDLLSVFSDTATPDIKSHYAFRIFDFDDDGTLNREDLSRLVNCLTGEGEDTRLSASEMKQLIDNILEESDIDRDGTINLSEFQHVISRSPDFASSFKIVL
Sequence of Glutathione peroxidase 1 (Homo sapiens) (P07203 whole entry, looked up): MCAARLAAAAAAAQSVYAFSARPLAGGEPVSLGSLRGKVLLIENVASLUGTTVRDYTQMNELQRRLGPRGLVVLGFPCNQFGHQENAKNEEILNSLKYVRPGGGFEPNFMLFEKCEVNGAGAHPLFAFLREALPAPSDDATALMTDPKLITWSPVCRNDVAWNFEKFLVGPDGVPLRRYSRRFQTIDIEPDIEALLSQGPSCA
Sequence of Phospholipid hydroperoxide glutathione peroxidase GPX4 (Homo sapiens) (P36969 whole entry, looked up): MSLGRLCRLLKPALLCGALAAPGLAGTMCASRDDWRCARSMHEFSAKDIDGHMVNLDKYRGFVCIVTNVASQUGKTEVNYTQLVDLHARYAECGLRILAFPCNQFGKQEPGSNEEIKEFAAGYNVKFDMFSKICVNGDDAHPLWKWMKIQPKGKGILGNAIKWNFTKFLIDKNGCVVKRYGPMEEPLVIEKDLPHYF

CC[C@H]1C2CC3[C@@H]4N(C)c5ccccc5[C@]45C[C@@H]([C@H]2[C@H]5O)N3[C@H]1O
inactive: Potency [1] | Potency [2] | Potency [3] | Potency [4] | outcome [5] | Potency [6] | max response (CRL-7250) 3.45% | max response (HEK293) 3.06% | outcome (HaCat) | max response (KB-3-1) 2.51% | Potency (C33A) | Potency (CASKI) | Potency (Es-2) | Potency (Hek293T) | Potency (OV90) | Potency (PA-1) | Potency (Tov-21-G) | Potency (Tov112D)

COc1cc(N2CCN(C)CC2)ccc1N
inactive: Potency [1] | Potency [7] | Potency [3] | Potency [4] | outcome [5] | Potency [6] | max response (CRL-7250) 0.376% | max response (HEK293) -21.4% | max response (HaCat) 1.34% | max response (KB-3-1) -1.04% | Potency (C33A) | Potency (CASKI) | Potency (Es-2) | Potency (Hek293T) | Potency (OV90) | Potency (PA-1) | Potency (Tov-21-G) | Potency (Tov112D)
active: Potency [8] 1.19 µM

C1=C(c2cnc[nH]2)c2ccsc2CC1
inactive: Potency [1] | Potency [7] | Potency [2] | outcome [5] | Potency [6] | max response (CRL-7250) 4.29% | max response (HEK293) -1.06% | outcome (HaCat) | max response (KB-3-1) -3.3% | Potency (C33A) | Potency (CASKI) | Potency (Es-2) | Potency (Hek293T) | Potency (OV90) | Potency (PA-1) | Potency (Tov-21-G) | Potency (Tov112D)
active: Potency [3] 20.2 µM | Potency [8] 10.6 µM

CC1=CC2/C=C(\C)CCCC(O)/C=C/C(=O)OC23C(=O)NC(CC(C)C)C3C1C (stereo not drawn)
inactive: Potency [1] | Potency [7] | Potency [2] | Potency [3] | Potency [4] | outcome [5] | Potency [8] | Potency [6] | outcome (CRL-7250) | max response (HEK293) -0.114% | max response (HaCat) -3.87% | outcome (KB-3-1) | Potency (C33A) | Potency (Es-2) | Potency (Hek293T) | Potency (OV90) | Potency (PA-1) | Potency (Tov-21-G) | Potency (Tov112D)

C=C1[C@@]23C(=O)O[C@H](C)[C@]24O[C@@]2(C(=C)[C@]5(C=CC(=O)OC5(C)C)CC[C@]32C)[C@H](O)[C@@]1(C)OC4=O
inactive: Potency [7] | Potency [2] | Potency [3] | Potency [4] | Potency [8] | Potency [6] | max response (CRL-7250) -20.6% | max response (HEK293) -10.4% | outcome (HaCat) | max response (KB-3-1) -4.55% | Potency (C33A) | Potency (CASKI) | Potency (Es-2) | Potency (Hek293T) | Potency (OV90) | Potency (PA-1) | Potency (Tov-21-G) | Potency (Tov112D)

CC1CCCC(O)CC(=O)Cc2cc(O)cc(O)c2C(=O)O1 (stereo not drawn)
inactive: Potency [1] | Potency [7] | Potency [2] | Potency [3] | outcome [5] | Potency [6] | max response (CRL-7250) -9.43% | max response (HEK293) 4.64% | outcome (HaCat) | max response (KB-3-1) 8.3% | Potency (C33A) | Potency (CASKI) | Potency (Es-2) | Potency (Hek293T) | Potency (OV90) | Potency (PA-1) | Potency (Tov-21-G) | Potency (Tov112D)

CN1CCc2cc3c(cc2C1C1OC(=O)c2c1ccc1c2OCO1)OCO3 (stereo not drawn)
inactive: Potency [1] | Potency [7] | Potency [2] | Potency [3] | Potency [4] | outcome [5] | Potency [8] | Potency [6] | max response (CRL-7250) -4.88% | max response (HEK293) 1.39% | max response (HaCat) -1.45% | max response (KB-3-1) -4.22% | Potency (C33A) | Potency (CASKI) | Potency (Es-2) | Potency (Hek293T) | Potency (OV90) | Potency (PA-1) | Potency (Tov-21-G) | Potency (Tov112D)

C/C=C(/C)C1C=CC2CC(C)CC(C)C2C1/C(O)=C1\C(=O)NC(CC(C)(O)C(=O)O)C1=O (stereo not drawn)
inactive: Potency [7] | Potency [2] | Potency [3] | Potency [4] | outcome [5] inactive [at 25.7 µM] | Potency [6] | outcome (CRL-7250) | max response (HEK293) -1.39% | max response (HaCat) -6.03% | max response (KB-3-1) 4.77% | Potency (C33A) | Potency (CASKI) | Potency (Es-2) | Potency (Hek293T) | Potency (OV90) | Potency (PA-1) | Potency (Tov-21-G) | Potency (Tov112D)

CN1CCc2cc3c(cc2[C@H]1[C@@H]1OC(=O)c2c1ccc1c2OCO1)OCO3
inactive: Potency [1] | Potency [7] | Potency [2] | Potency [3] | Potency [4] | outcome [5] | Potency [8] | Potency [6] | max response (CRL-7250) -0.453% | max response (HEK293) -2.62% | outcome (HaCat) | outcome (KB-3-1) | Potency (C33A) | Potency (CASKI) | Potency (Es-2) | Potency (Hek293T) | Potency (OV90) | Potency (PA-1) | Potency (Tov-21-G) | Potency (Tov112D)

COc1ccsc1CNCC[C@@]1(c2ccccn2)CCOC2(CCCC2)C1
inactive: Potency [1] | Potency [7] | Potency [2] | Potency [3] | Potency [4] | outcome [5] | Potency [8] | Potency [6] | max response (CRL-7250) -5.82% | max response (HEK293) -0.102% | max response (HaCat) -8.27% | max response (KB-3-1) 9.07% | Potency (C33A) | Potency (CASKI) | Potency (Es-2) | Potency (Hek293T) | Potency (OV90) | Potency (PA-1) | Potency (Tov-21-G) | Potency (Tov112D)

C=CC/C=C\C/C=C\CCCCCCCc1cc(O)cc(O)c1
inactive: Potency [1] | Potency [7] | Potency [3] | Potency [4] | outcome [5] | Potency [8] | Potency [6] | max response (CRL-7250) -22.2% | max response (HEK293) -20.2% | outcome (HaCat) | max response (KB-3-1) -0.409% | Potency (C33A) | Potency (CASKI) | Potency (Es-2) | Potency (Hek293T) | Potency (OV90) | Potency (PA-1) | Potency (Tov-21-G) | Potency (Tov112D)

Source: PubChem BioAssay (NCATS)
